Peg3 prom inh = Peg3 promoter-driven luciferase inhibitors, primary screen, cell-based, HeLa, luciferase luminescence. HeLa PEG-Prom luciferase reporter, overnight. inhibition, % at 20 µM. actives 1.7% (n = 360,000). AID 588405, 2011;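 active means inhibition of at least 50% at 20 µM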
Shn3 3UTR inh = reduction of Shn3 3'UTR firefly luciferase signal, primary screen, Schnurri-3 inhibitor project, cell-based, Clone20 osteoblasts, set 2; inhibition, % at 12.5 µM; actives 0.52% (n = 360,000); Clone20 osteoblast Shn3 3'UTR firefly luciferase, 24 h; AID 588674, 2011;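 active means mean inhibition of at least 75% with every replicate also reaching 75%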;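 further: 0% = median of neutral control wells and 100% = pilot-screen positive control compound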
LMP1 NFkB inh = EBV LMP1-driven NF-kappaB luciferase reporter inhibitors, primary screen, cell-based, luminescence, single point; actives 0.69% (n = 350,000); AID 504558, 2011; LMP1-induced NF-kappaB luciferase reporter cells; inhibition, % at 12.5 µM; in the data active means inhibition above about 41%;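 further: 0% = neutral control wells and 100% = reference inhibitor control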
PAX8 inh HTS = inhibitors of PAX8-driven TPO luciferase reporter, primary screen, RMG-I cells, single concentration; SteadyGlo, 24 h; actives 1.2% (n = 360,000); AID 652154, 2013; inhibition, % at 12.6 µM;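 active means mean replicate inhibition at least 60% with every replicate also reaching 60%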;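 further: luciferase light reporting Pax8 driven TPO promoter activity; plate controls were median of neutral control wells for no effect and mitoxantrone controls for full effect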
HIF-2a block = HIF-2a reporter inhibitors, primary screen, luminescence, 786-0 RCC cells. inhibition, % at 18.8 µM. actives 0.72% (n = 360,000). 786-0 RCC cells HIF-2a reporter, luciferase luminescence, overnight;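 active means inhibition of the luminescence signal of 40% or more relative to plate controls, in a single-dose primary screen at 18.75 µM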
MITF TRPM1 inh = inhibitors of MITF-dependent TRPM1 promoter reporter, primary screen, cell-based, SK-MEL-5, single point, luciferase; SK-MEL-5 TRPM1 promoter luciferase, 24 h; inhibition, % at 12.5 µM; actives 0.83% (n = 330,000); AID 488899, 2010;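 active means mean inhibition across replicates of 60% or more, whatever share of single replicates reaches that level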
The depositor's hits bear a star; ? = inconclusive; . = no result given. An excerpt weighted towards active compounds, which were near 2.8% of everything screened.

SMILES	Peg3 prom inh	Shn3 3UTR inh	LMP1 NFkB inh	PAX8 inh HTS	HIF-2a block	MITF TRPM1 inh
C[C@H]1CN([C@@H](C)CO)C(=O)c2cc(NS(=O)(=O)c3cn(C)cn3)ccc2O[C@@H]1CN(C)Cc1ccc(Cl)c(Cl)c1	.	.	.	5	.	.
O=S(=O)(c1ccccc1F)N1CC[C@@H]2[C@H]1c1cc(-c3ccccc3)ccc1N[C@@H]2CO	.	.	.	-7	.	.
O=S(=O)(c1ccccc1)N1CC[C@@H]2[C@H](CO)Nc3ccc(-c4ccccc4F)cc3[C@@H]21	.	.	.	-12	.	.
Cc1ccc(C(C(=O)NCc2ccco2)N(C(=O)CNC(=O)c2cccs2)c2c(C)cc(C)cc2C)cc1 (centres undefined)	58*	53	-47	.	6	32
COc1ccc(NC(=O)N(C)C[C@@H]2OCCCC[C@H](C)Oc3ccc(NS(=O)(=O)c4ccc(F)cc4)cc3C(=O)N([C@@H](C)CO)C[C@@H]2C)cc1	.	.	.	-15	.	.
Oc1c(Cl)cc(Cl)cc1/C=N/Nc1ncc(Br)cn1	38	90*	?	21	6	66*
C[C@H]1CN([C@@H](C)CO)S(=O)(=O)c2ccc(C#Cc3cccc(F)c3)cc2O[C@H]1CN(C)CC1CC1	.	.	.	65*	.	.
CN(C[C@H]1N[C@@H](CO)[C@@H]1c1ccc(-c2cccnc2)cc1)C(=O)c1ccccc1	.	.	.	98*	.	.
N=c1n(CC(=O)c2cccc([N+](=O)[O-])c2)c2ccccc2n1Cc1ccccc1	58*	19	-37	3	5	51
O=C(Cc1ccccc1)N1CC[C@@H]2[C@H]1c1cc(-c3cccc(F)c3)ccc1N[C@@H]2CO	.	.	.	68*	.	.
NC(=S)NN=C1c2ccccc2-c2c(F)c(F)c(F)c(F)c21	96*	-2	-3	20	13	15
O=C(NC[C@@H]1CC[C@H]2[C@H](CN2Cc2ccc(Oc3ccccc3)cc2)O1)C1CCOCC1	.	.	.	-17	.	.
CCOC(=O)C(CC)/C(C)=N\NC(=O)c1ccccc1O (centres undefined)	54*	-9	-10	26	-62	15
O=C(c1cccs1)N1C[C@H](O)[C@@H](n2cc(C3CC3)nn2)C[C@@H]1c1ccccc1	7	-1	5	98*	2	.
Cn1cnc2nc(Cl)nc(Cl)c21	6	20	17	80*	35	18
CN1c2ccc(C3=CCCCC3)cc2[C@H]2[C@H](CCN2C(=O)C2CC2)[C@@H]1CO	.	.	.	100*	.	.
COC(=O)/C=C/C(=O)Nc1cccc(C(F)(F)F)c1	34	22	43*	31	-7	-8
COc1ccc(-c2ccc3c(c2)[C@@H]2[C@@H](CCN2S(=O)(=O)c2ccc(OC)cc2)[C@H](CO)N3C)cc1	.	.	.	21	.	.
Cc1ccc(S(=O)(=O)Nc2ccc3c(c2)C(=O)N([C@@H](C)CO)C[C@H](C)[C@@H](CN(C)S(=O)(=O)c2ccc(C)cc2)OCCCC[C@H](C)O3)cc1	.	.	.	61*	.	.
C[C@H](CO)N1C[C@H](C)[C@@H](CN(C)C(=O)c2cccc(F)c2)Oc2ncc(-c3cccc(F)c3)cc2C1=O	.	.	.	0	.	.
CN1C(=O)c2cc(NC(=O)C3CCOCC3)ccc2OC[C@H]2O[C@@H](CC(=O)O)CC[C@@H]21	.	.	.	-2	.	.
CC1=NNC(=O)/C1=C\c1cn(-c2ccccc2)nc1-c1cccs1	115*	64	10	4	94*	98*
Cc1ccc(C2=NN=C(NC(=O)CSc3nc(C)cc(C)n3)SC2)cc1	.	.	.	76*	.	.
O=C(N[C@@H]1C/C=C\C[C@H](CC(=O)N(CCO)Cc2ccccc2)C(=O)N[C@@H](Cc2ccccc2)COC1=O)OCC1c2ccccc2-c2ccccc21	68*	32	-18	11	-2	4
N#Cc1ccc(-c2ccc([C@H]3[C@H](CO)N4C(=O)CN(C(=O)C5CCCC5)C[C@@H]34)cc2)cc1	.	.	.	-17	.	.
O=C(Nc1ccc(Cl)cc1)N[C@@H]1CC[C@H](CCNC(=O)c2ccccc2F)O[C@@H]1CO	.	.	.	-9	.	.

High-throughput results (PubChem)
